Results: PubChem BioAssay (EPA / NIEHS)
Results filed as inconclusive are left out. Activity calls are given as the source filed them. Rule for the calls: active = hit-call score of the fitted dose curve at least 0.9, where 1 is the maximum; inconclusive = response in the unintended direction; inactive = score below 0.9.

molecular target: Oxysterols receptor LXR-beta (Homo sapiens) (UniProt P55055); test: ATG_LXRb_TRANS: Attagene TRANS-FACTORIAL HepG2 Assay for human Liver X Receptor beta (LXRb) (AID 2282981); conditions: HepG2 Attagene TRANS GAL4-LXRb reporter, mRNA
Sequence (P55055 whole entry, looked up, the tested form may be a part): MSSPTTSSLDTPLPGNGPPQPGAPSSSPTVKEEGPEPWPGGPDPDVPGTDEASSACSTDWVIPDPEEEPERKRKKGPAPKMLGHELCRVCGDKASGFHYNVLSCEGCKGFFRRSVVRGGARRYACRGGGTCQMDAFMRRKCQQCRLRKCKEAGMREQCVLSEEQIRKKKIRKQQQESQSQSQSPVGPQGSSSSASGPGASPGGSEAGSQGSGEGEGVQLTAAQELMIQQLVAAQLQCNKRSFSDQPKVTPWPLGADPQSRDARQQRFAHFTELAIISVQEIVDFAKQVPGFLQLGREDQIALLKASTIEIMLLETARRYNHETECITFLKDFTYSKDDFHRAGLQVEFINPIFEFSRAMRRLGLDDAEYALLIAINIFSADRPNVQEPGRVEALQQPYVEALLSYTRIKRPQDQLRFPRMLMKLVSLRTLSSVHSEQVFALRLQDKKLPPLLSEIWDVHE
Protocol: ATG_TRANS is a cell-based, multiplexed-readout assay that uses HepG2, a human liver cell line, with measurements taken at 24 hours after chemical dosing in a 24-well plate.ATG_LXRb_TRANS is one of 30 assay component(s) measured or calculated from the ATG_TRANS assay. It is designed to make measurements of mRNA induction, a form of inducible reporter, as detected with fluorescence intensity signals by Reverse transcription polymerase chain reaction (RT-PCR) and Capillary electrophoresis technology.Data from the assay component ATG_LXRb_TRANS was analyzed into 1 assay endpoint. This assay endpoint, ATG_LXRb_TRANS, was analyzed in the positive analysis fitting direction relative to DMSO as the negative control and baseline of activity. Using a type of inducible reporter, measures of mRNA for gain-of-signal activity can be used to understand the reporter gene at the transcription factor-level as they relate to the gene NR1H2. Furthermore, this assay endpoint can be referred to as a primary readout, because this assay has produced multiple assay endpoints where this one serves a reporter gene function. To generalize the intended target to other relatable targets, this assay endpoint is annotated to the nuclear receptor intended target family, where the subfamily is non-steroidal.
Human liver HepG2 cells are transiently transfected with multiple reporter transcription units (MRTUs) in 6-well plates using FuGene 6 reagent (Roche; 3 ml FuGene/1 mg DNA). The MRTU constructs are regulated by a cis-regulating element (promoter). […] A major difference between the CIS and TRANS system is that in CIS activities of endogenous TFs are measured, whereas the TRANS assay evaluates changes in activities of exogenous, chimeric NR-Gal4 proteins. […] At the end of 24 hour incubation, total RNA was isolated using TriZol reagent (Invitrogen). The isolated RNA is then reverse-transcribed using oligo(dT) primer and Mo-MLV reverse transcriptase (Invitrogen) with DNAse I (Ambion) treatment for 30 min. The one-tenth of the produced cDNA was amplified by PCR using Taq DNA polymerase (Invitrogen) and two reporter sequence-specific primers. The PCR products were fluorescently labeled by primer extension with 6-arboxyfluorescein (6-FAM) 5'-labeled reporter sequence-specific primer (2 min at 95 C, 20 s at 68 C and 10 min at 72 C) and these products were digested with 5U of HpaI (New England Biolabs) for 2h at 37 C. The fragments were purified using Qiaquick PCR columns (Qiagen), analyzed on an ABI 3130xL genetic analyzer (Applied Biosystems) with peak positions identified by using a set of X-rhodamine (ROX)-labeled MapMarker1000 molecular weight standards (BioVentures). The raw capillary electrophoresis data was processed using Attagraph software (Attagene).

Which outcome does the source give for `CC(C)(C)C1CCC(O)CC1` (stereo not given) here?
Its outcome is “inactive”.

For `C[C@]12CC[C@@H]3c4ccc(O)cc4CC[C@H]3[C@@H]1CC[C@@H]2O`, which outcome is on record?
The outcome was “inactive”.

With `CCC(C)(C)C1CCC(OC)CC1` (stereo not given) as the compound, how does the outcome read?
Its outcome is “inactive”.

`CCCCCCCC(=O)N(C)C` was tested. Which outcome did it give?
Its outcome is “inactive”.

How did the outcome turn out when `Nc1cc([N+](=O)[O-])ccc1C(=O)O` was run?
The outcome was “inactive”.

How did the outcome turn out when `CC(=O)CC(=O)N(C)C` was run?
Its outcome is “inactive”.

How did the outcome turn out when `NC(=O)c1cnccn1` was run?
Its outcome is “inactive”.

How did the outcome turn out when `CCCCCCCCCCCCN1CCOCC1` was run?
The outcome was “inactive”.

`O=C(c1ccc(OCCN2CCCCC2)cc1)c1c(-c2ccc(O)cc2)sc2cc(O)ccc12` was tested. Which outcome did it give?
The outcome was “inactive”.

For `CCCCCCCCCCCCOCCOS(=O)(=O)O`, which outcome is on record?
Its outcome is “inactive”.

With `C=C(C)CCCC(C)CCO` (stereo not given) as the compound, how does the outcome read?
Its outcome is “inactive”.

For `CCCCC1CCCCC(=O)O1` (stereo not given), which outcome is on record?
The outcome was “inactive”.

How did the outcome turn out when `COc1ccccc1NC(=O)CC(C)=O` was run?
The outcome was “inactive”.

For `C[N+](C)(C)CCO`, which outcome is on record?
The outcome was “inactive”.

How did the outcome turn out when `CC(C)(O)CCc1ccccc1` was run?
Its outcome is “inactive”.

Which outcome does the source give for `CC(C)=CCCC(C)=CC(=O)O` here?
The outcome was “inactive”.

For `C=CC(=O)OCCCCCC`, which outcome is on record?
Its outcome is “inactive”.

`CC/C=C\CCOC(=O)C(C)C` was tested. Which outcome did it give?
The outcome was “inactive”.

How did the outcome turn out when `CCC(C)(C)c1cc(O)c(C(C)(C)CC)cc1O` was run?
Its outcome is “inactive”.

Which outcome does the source give for `CC(C)(C)c1cccc(O)c1` here?
Its outcome is “inactive”.

With `CNC(=C[N+](=O)[O-])NCCSCc1ccc(CN(C)C)o1` as the compound, how does the outcome read?
The outcome was “inactive”.

With `C=C(C)C(=O)OCCC[Si](OC)(OC)OC` as the compound, how does the outcome read?
Its outcome is “inactive”.

`CC(C)OB(OC(C)C)OC(C)C` was tested. Which outcome did it give?
The outcome was “inactive”.

With `N#CCCCC(C#N)CCC#N` (stereo not given) as the compound, how does the outcome read?
Its outcome is “inactive”.

How did the outcome turn out when `CCCCOC(=O)C(C)OC(=O)CCC` (stereo not given) was run?
The outcome was “inactive”.

For `Brc1cc(Br)cc(Br)c1`, which outcome is on record?
The outcome was “inactive”.

`C=CC(=O)OCC(CO)(COC(=O)C=C)COC(=O)C=C` was tested. Which outcome did it give?
The outcome was “inactive”.

With `CCCCOCCOC(=O)c1ccccc1C(=O)OCCOCCCC` as the compound, how does the outcome read?
Its outcome is “inactive”.

For `O=Cc1ccccc1O`, which outcome is on record?
The outcome was “inactive”.

For `CC1=CCC(C(C)C)=CC1`, which outcome is on record?
Its outcome is “inactive”.

Which outcome does the source give for `CC1=CC[C@@H]2C[C@H]1C2(C)C` here?
The outcome was “inactive”.

Which outcome does the source give for `CCNC(=S)NCC` here?
Its outcome is “inactive”.

How did the outcome turn out when `CC(=O)c1cccnc1` was run?
The outcome was “inactive”.

`c1ccc2c(c1)-c1ccc3ccc4cccc5cc-2c1c3c45` was tested. Which outcome did it give?
Its outcome is “inactive”.

`CCCC[N+](C)(CCCC)CCCC` was tested. Which outcome did it give?
The outcome was “inactive”.

Which outcome does the source give for `CCOC(=O)CC1(C)OCC(C)O1` (stereo not given) here?
The outcome was “inactive”.

How did the outcome turn out when `C1CCCNCC1` was run?
Its outcome is “inactive”.

How did the outcome turn out when `CCCCCCOc1ccc(O)cc1` was run?
The outcome was “inactive”.

How did the outcome turn out when `CCCCCCCCSCc1cc(C)c(O)c(CSCCCCCCCC)c1` was run?
The outcome was “inactive”.

With `OCC=Cc1ccccc1` as the compound, how does the outcome read?
Its outcome is “inactive”.
